Consider 22 molecules from PubChem BioAssay (NCATS).

Results filed as inconclusive are left out. Unmarked numbers belong to inactive results. Active and inactive are the calls of the source. Unless noted, calls follow the shape of the dose curve; as a rule, active = well fitted curve in the direction sought with a large enough effect; inconclusive = small, poorly fitted or top-dose-only effect, or another doubt; inactive = no such curve, though single readings can be large; an effect the other way counts as inactive or inconclusive.

Experiment [1] is described as follows: qHTS for Inhibitors of Plasmodium falciparum (DD2) proliferation (AID 504314). Also: potency is read from the fitted curve at half-maximal effect.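 As to activity, negative = inhibition: parasite DNA measured by SYBR Green fluorescence after red cell lysis; plate controls were DMSO vehicle for no effect and artemisinin wells for full effect.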 The essentials:
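Fluorescence read-out (ex 485/em 535 nm) of SYBR Green-stained parasite DNA quantifies intraerythrocytic growth. Cultures at 0.3% parasitemia and 2.5% hematocrit were treated for 72 h; data normalized to DMSO and 0.29 uM artemisinin wells.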
For orientation: In qHTS, concentration-response curves come from the screen itself.

Experiment [2] can be described thus: qHTS for Inhibitors of Plasmodium falciparum (GB4) proliferation (AID 504315). Also: nearly all actives have a fitted effect of over 50% in size. Also: potency is read from the fitted curve at half-maximal effect.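 As to activity change, negative = inhibition: 0% = DMSO vehicle and -100% = 0.29 µM artemisinin control.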 The essentials:
(§1)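 Erythrocytes infected with P. falciparum line (0.3% parasitemia, 2.5% hematocrit final) incubated with compounds 72 h at 37 °C, 5% CO2; SYBR Green lysis buffer added, fluorescence read next day. Normalized to 0.29 uM artemisinin and DMSO.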

The nature of experiment [3]: qHTS for Inhibitors of Plasmodium falciparum (7G8) proliferation (AID 504316). Also: nearly all actives have a fitted effect of over 65% in size. Also: potency is read from the fitted curve at half-maximal effect.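 As to activity change, negative = inhibition: series mostly up to about 6.7 µM; 0% = DMSO vehicle and -100% = 0.29 µM artemisinin full kill.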 The essentials:
as §1

Experiment [4] is described as follows: qHTS for Inhibitors of Plasmodium falciparum (HB3) proliferation (AID 504318). Also: nearly all actives have a fitted effect of over 60% in size. Also: potency is read from the fitted curve at half-maximal effect.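 As to activity change, negative = inhibition: 0% = DMSO vehicle and -100% = artemisinin control.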 In short, it runs like this: as §1
A short description of experiment [5]: qHTS for Inhibitors of Plasmodium falciparum (CP250) proliferation (AID 504320). Also: potency is read from the fitted curve at half-maximal effect.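 As to activity change, negative = inhibition: plate controls were DMSO vehicle for no effect and 0.29 µM artemisinin control for full effect.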 The essentials: as §1
The target in experiment [6] is Atrial natriuretic peptide receptor 1 (Homo sapiens) (UniProt P16066). Kind of experiment: Natriuretic polypeptide receptor (hNpr1) antagonism - Pilot CMLD screen (AID 1347052; calls by dose curve;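 also: cGMP level read as GloSensor luciferase luminescence after agonist stimulation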; also: potency is read from the fitted curve at half-maximal effect;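 as to activity change, negative = inhibition: HEK293 cells with hNpr1 stimulated by hNppA peptide at 0.1 nM; series mostly up to about 9.2 µM; % is scaled to controls: 0 for no effect and ±100 for the full control effect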).
Sequence of Atrial natriuretic peptide receptor 1 (Homo sapiens) (P16066 whole entry, looked up): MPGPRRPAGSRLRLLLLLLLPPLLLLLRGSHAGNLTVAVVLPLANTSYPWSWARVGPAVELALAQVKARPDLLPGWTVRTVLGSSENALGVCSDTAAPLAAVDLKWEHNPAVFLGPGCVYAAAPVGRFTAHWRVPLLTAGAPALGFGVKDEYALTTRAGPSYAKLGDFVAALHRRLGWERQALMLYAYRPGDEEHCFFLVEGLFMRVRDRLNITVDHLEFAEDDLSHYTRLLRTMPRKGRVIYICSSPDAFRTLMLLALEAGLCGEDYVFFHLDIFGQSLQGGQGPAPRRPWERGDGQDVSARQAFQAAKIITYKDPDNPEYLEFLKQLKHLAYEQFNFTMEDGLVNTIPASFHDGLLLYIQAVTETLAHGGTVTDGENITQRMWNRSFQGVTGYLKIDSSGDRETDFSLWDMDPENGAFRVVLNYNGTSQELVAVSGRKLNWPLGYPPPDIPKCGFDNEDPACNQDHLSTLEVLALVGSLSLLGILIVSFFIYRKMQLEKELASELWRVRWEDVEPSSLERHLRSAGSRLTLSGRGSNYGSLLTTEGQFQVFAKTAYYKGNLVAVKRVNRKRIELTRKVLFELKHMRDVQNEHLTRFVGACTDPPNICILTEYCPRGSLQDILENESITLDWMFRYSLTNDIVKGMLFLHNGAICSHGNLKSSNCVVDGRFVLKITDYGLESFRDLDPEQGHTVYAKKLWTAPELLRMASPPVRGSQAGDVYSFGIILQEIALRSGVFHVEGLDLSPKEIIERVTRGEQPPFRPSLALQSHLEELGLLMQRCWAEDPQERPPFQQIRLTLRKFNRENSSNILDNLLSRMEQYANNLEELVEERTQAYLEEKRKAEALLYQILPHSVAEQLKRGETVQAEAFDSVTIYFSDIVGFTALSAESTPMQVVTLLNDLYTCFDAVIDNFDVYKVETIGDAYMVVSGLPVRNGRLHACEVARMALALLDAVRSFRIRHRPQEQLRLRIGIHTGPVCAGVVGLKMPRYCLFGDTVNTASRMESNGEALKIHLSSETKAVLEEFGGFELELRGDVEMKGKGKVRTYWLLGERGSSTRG
Experiment [7] addresses Cytochrome P450 2C9 (Homo sapiens) (UniProt P11712). In words: qHTS Assay for Inhibitors and Substrates of Cytochrome P450 2C9 (AID 883). Also: % is scaled to controls: 0 for no effect and ±100 for the full control effect; nearly all actives have a fitted effect of over 60% in size. The essentials:
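Inhibition of CYP2C9 is scored as loss of luminescence, with 57uM sulphaphenazole defining 100% inhibition. Substrate Luciferin-H is used at 100uM, equal to its KM; enzyme at 10nM in 25mM KPO4, 60 min at 37C with NADPH regeneration.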

The target in experiment [8] is Cytochrome P450 2D6 (Homo sapiens) (UniProt P10635). In words: qHTS Assay for Inhibitors and Substrates of Cytochrome P450 2D6 (AID 891). Also: nearly all actives have a fitted effect of over 60% in size. Also: potency is read from the fitted curve at half-maximal effect.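 As to activity change, negative = inhibition: luciferin methyl ether substrate demethylated by CYP2D6 with NADPH regeneration; % is scaled to controls: 0 for no effect and ±100 for the full control effect.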 In short, it runs like this:
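Human CYP2D6 (5 nM) with 30 uM Luciferin-ME EGE (at Km) in 100 mM KPO4, compound preincubated 10 min, then NADPH regeneration system for 60 min at room temperature. Luciferin read by luminescence; normalized to 1.43 uM quinidine.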

The target in experiment [9] is Cytochrome P450 2C19 (Homo sapiens) (UniProt P33261). Kind of experiment: qHTS Assay for Inhibitors and Substrates of Cytochrome P450 2C19 (AID 899). Also: % is scaled to controls: 0 for no effect and ±100 for the full control effect; nearly all actives have a fitted effect of over 60% in size. The essentials:
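5nM enzyme + 10uM Luciferin-H EGE (=KM), 50mM KPO4; cpd pin-transferred, 10 min 37C; NADPH regen, 60 min 37C; stopped w/ luciferin detection reagent, 20 min; luminescence. Normalized to 57uM ketoconazole (AC100).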

Sequence of Cytochrome P450 2D6 (Homo sapiens) (P10635 whole entry, looked up): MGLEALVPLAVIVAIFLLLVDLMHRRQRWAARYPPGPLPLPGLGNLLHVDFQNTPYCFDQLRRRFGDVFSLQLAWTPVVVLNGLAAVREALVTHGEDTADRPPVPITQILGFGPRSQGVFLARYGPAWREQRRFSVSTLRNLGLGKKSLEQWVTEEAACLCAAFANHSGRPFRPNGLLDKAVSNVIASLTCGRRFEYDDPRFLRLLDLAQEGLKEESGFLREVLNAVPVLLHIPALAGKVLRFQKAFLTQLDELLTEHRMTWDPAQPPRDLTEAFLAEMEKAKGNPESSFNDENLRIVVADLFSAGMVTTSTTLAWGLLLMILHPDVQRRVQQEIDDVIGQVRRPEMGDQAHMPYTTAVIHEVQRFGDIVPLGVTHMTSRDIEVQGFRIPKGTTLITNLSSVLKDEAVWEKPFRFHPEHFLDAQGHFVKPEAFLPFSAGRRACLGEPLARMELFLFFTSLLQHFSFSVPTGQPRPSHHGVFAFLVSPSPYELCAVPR
Sequence of Cytochrome P450 2C19 (Homo sapiens) (P33261 whole entry, looked up): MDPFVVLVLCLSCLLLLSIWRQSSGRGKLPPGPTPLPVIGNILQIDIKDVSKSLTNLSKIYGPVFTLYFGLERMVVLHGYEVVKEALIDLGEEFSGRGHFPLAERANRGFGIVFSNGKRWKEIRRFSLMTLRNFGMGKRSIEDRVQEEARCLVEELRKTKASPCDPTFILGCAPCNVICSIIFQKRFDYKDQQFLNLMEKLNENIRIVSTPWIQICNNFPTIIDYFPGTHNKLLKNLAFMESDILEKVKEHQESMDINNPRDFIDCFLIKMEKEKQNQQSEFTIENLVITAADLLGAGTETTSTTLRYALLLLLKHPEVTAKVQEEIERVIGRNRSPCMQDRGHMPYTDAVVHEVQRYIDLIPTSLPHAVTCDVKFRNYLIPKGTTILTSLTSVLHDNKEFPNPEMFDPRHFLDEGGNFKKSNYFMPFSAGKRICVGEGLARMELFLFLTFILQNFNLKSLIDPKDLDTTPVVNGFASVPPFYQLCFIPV
Sequence of Cytochrome P450 2C9 (Homo sapiens) (P11712 whole entry, looked up): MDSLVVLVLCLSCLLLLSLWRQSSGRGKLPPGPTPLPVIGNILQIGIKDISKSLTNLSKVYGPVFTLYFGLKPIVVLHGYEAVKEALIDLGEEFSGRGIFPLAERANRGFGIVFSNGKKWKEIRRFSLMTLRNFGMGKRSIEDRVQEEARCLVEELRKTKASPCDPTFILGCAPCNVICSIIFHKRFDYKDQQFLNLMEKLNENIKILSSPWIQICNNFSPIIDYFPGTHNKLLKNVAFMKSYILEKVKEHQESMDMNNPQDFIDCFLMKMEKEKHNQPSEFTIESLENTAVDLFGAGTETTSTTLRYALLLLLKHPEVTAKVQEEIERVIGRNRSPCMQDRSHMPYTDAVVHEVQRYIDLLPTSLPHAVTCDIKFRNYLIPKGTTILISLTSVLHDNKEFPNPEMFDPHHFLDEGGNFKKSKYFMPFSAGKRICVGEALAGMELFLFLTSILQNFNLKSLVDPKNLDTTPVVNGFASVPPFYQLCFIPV

On to `COC(=O)CC1c2ccccc2C(Cc2ccc(OC)cc2)C(C)N1C(=O)OC` (stereo not given), for which the Potency entry in [1], in experiment [2], in [3], in experiment [4], in experiment [5] and in [6] was “inactive” throughout.

For `CCOC(=O)CCN1C(=O)[C@@H]2[C@H]3[C@H](O)[C@H](O)CC(=NNC(=O)OCc4ccccc4)[C@H]3CC[C@H]2C1=O`, the Potency entry in experiment [1], in [2], in experiment [3], in [4], in experiment [5] and in experiment [6] was “inactive” in each case.

Regarding `C[C@H]1Cc2c(COc3ccccc3)nc3c(c2CO1)CN(C(=O)c1cccnc1)CC3`, in experiment [1], the activity, negative = inhibition was 0.654% [at 1.12 µM]. Moreover, the Potency result in experiment [2], in experiment [3], in experiment [4], in [5] and in [6] was “inactive” each time.

Consider `CCN1C(=NCc2ccco2)N[C@@H](CCc2ccccc2)[C@H](C(=O)OC)[C@H]1C`, for which the Potency result in experiment [1], in experiment [2], in experiment [3], in experiment [4], in [5] and in experiment [6] was “inactive” each time.

As for `COC(=O)[C@H](COC(C)(C)C)NC(=O)O[C@H]1C(=O)c2ccc(OC)cc2O[C@@H]1c1ccc2c(c1)OCO2`, the Potency result in [1], in [2], in [3], in experiment [4], in experiment [5] and in experiment [6] was “inactive” each time.

As to `COC(=O)N[C@H](CC(C)=O)c1ccc2c(c1)OCO2`, the Potency entry in experiment [1], in [2], in experiment [3], in experiment [4], in experiment [5] and in experiment [6] was “inactive” in each case.

For the molecule `COc1cccc([C@H]2Oc3ccc(OC)cc3C(=NOC[C@@H](O)COCc3ccco3)[C@H]2O)c1`, the Potency entry in experiment [1], in [2], in experiment [3], in experiment [4], in [5] and in experiment [6] was “inactive” in each case.

Regarding `CC1(OC(=O)CCc2ccccc2)C(=O)C=C2C=C(C3CC3)OC=C2C1=O` (stereo not given), the Potency entry in [1], in experiment [2], in experiment [3], in experiment [4], in experiment [5] and in experiment [6] was “inactive” in each case.

Regarding `C[C@H]1C[C@@H](C)O[C@@]2(C1)C(=O)Nc1ccccc12`, the Potency entry in [1], in experiment [2], in experiment [3], in [4], in [5] and in [6] was “inactive” throughout.

In the case of `COC(=O)C1=C(C(=O)OC)[C@@H]2N(Cc3ccccc3)c3ccccc3[C@@]23C[C@@H](C(=O)OC)N(C(=O)Nc2ccccc2F)C3=N1`, the Potency entry in [1], in experiment [2], in experiment [3], in [4] and in experiment [5] was “inactive” throughout. Further, the Potency in experiment [6] was 3350 nM (active).

As for `COC(=O)C1=C(C(=O)OC)[C@@H]2N(C)c3ccc(OC)cc3[C@@]23C[C@@H](C(=O)OC)N(C(=O)c2ccco2)C3=N1`, the activity, negative = inhibition in [1] is -1.01% [at 1.12 µM]. Further, the Potency entry in [2], in [3], in [4], in experiment [5] and in experiment [6] was “inactive” in each case.

As for `Cc1cc2c(c(=O)n1Cc1ccccc1)[C@H]1O[C@](CCCCN3C(=O)c4ccccc4C3=O)(Cc3c1ccc1ccccc31)O2`, the Potency in experiment [1] was 1690 nM (active); in [2], 1510 nM (active); in [3], 1510 nM (active); in experiment [4] it was 1510 nM (active); in experiment [5] it was 1690 nM (active). In experiment [6], the Potency entry is “inactive”.

With `CCCCCCC#C[C@@H]1C=C[C@H](OC(=O)OCC)[C@@H](COC(=O)OCC)O1`, the Potency entry in experiment [1], in [2], in [3], in [4], in experiment [5] and in experiment [6] was “inactive” each time.

`C=C[C@H](C)[C@](C)(O)c1ccccc1`: the Potency entry in [1], in experiment [2], in experiment [3], in experiment [4], in experiment [5] and in experiment [6] was “inactive” throughout.

Consider `COC(=O)CCCC1=CC2=CC(=O)C(C)(OC(=O)c3cccs3)C(=O)C2=CN1C1CCCCC1` (stereo not given), for which the Potency entry in experiment [1], in [2], in experiment [3], in [4], in experiment [5] and in [6] was “inactive” in each case.

Consider `CCN1C(=O)NC(c2cccs2)C(C(=O)OC)=C1C` (stereo not given), for which the Potency result in experiment [1], in experiment [2], in experiment [3], in [4], in experiment [5] and in [6] was “inactive” throughout.

For the molecule `O=C1CCCC1C(O)c1ccc2ccccc2c1` (stereo not given), the Potency entry in experiment [1], in experiment [2], in experiment [3], in experiment [4], in experiment [5] and in [6] was “inactive” throughout.

In the case of `COc1ccc(COC(=O)NN=C2C[C@@H](O)[C@@H](O)[C@@H]3[C@H]4C(=O)N(C[C@@H]5CCCO5)C(=O)[C@@H]4CC[C@H]23)cc1`, the Potency result in experiment [1], in [2], in experiment [3], in experiment [5] and in experiment [6] was “inactive” throughout.

Consider `C=CCC1(O)C=CCC2C3C4C(OC(C)(C)C)C2C1C34` (stereo not given), for which the activity change, negative = inhibition in [7] was -12.7% [at 11.4 µM]; in experiment [8] it was -4.54% [at 11.4 µM]. For the same molecule, the activity, negative = inhibition in experiment [9] is -32.4% [at 11.4 µM]. Further, the Potency result in [1], in experiment [2], in experiment [3], in experiment [4], in experiment [5] and in experiment [6] was “inactive” in each case.

Take `COC(=O)CCCC1=CC2=C(c3ccccc3)C(=O)C(C)(OC(=O)C3CCCC3)C(=O)C2=CN1CCN1CCOCC1` (stereo not given): the Potency result in experiment [1], in experiment [2], in experiment [3], in experiment [4], in experiment [5] and in experiment [6] was “inactive” in each case.

For `C=C(C#CCCO)CCN1C=C(C(=O)OCC)C(c2ccccc2)NC1=O` (stereo not given), the Potency result in experiment [1], in experiment [2], in experiment [3], in experiment [4], in experiment [5] and in experiment [6] was “inactive” in each case.

Turning to `CCCCCCCC1=CC2=CC(=O)C(C)(OC(C)=O)C(=O)C2=CN1CCc1ccccc1` (stereo not given), the Potency in experiment [8] is 3160 nM (active). For the same molecule, in [9], the activity, negative = inhibition was 78.5% [at 11.4 µM]. Moreover, the Potency result in experiment [1], in experiment [2], in [3], in [4] and in [6] was “inactive” in each case.
